Assay results taken from PubChem BioAssay (NCATS).
Records with an inconclusive call do not appear. Activity calls are given as the source filed them. Calls follow the shape of the dose curve; as a rule, active = well fitted inhibition curve with a large enough effect; inconclusive = small, poorly fitted or top-dose-only effect; inactive = flat fitted curve, though single readings scatter.

Tested on: CP265
Experiment: qHTS profiling for inhibitors of Plasmodium falciparum proliferation (AID 504749);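 also: 0% = DMSO vehicle and full inhibition = artemisinin control; nearly all actives have a fitted effect of over 60% in size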
Settings: P. falciparum in erythrocytes, SYBR Green DNA, 72 h; series mostly up to 12.8 µM; activity, negative = inhibition: at the top concentration
Summary of the method: (§1)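 Each compound contacts P. falciparum-infected red blood cells for 72 h at 37 C; lysis buffer (Tris, EDTA, saponin, Triton X, SYBR Green I) is added and fluorescence measured next morning; values normalized to controls.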

Q: Which “activity, negative = inhibition” value does the source give for C[N+](C)(C)CC(O)CC(=O)O (stereo not given) here?
A: Its value is -5.61% [at 28.7 µM] (inactive).

Q: For CC(C)N1CCN(c2ccc(OC[C@@H]3CO[C@@](Cn4cncn4)(c4ccc(Cl)cc4Cl)O3)cc2)CC1, which “activity, negative = inhibition” value is on record?
A: The value was 0.995% (inactive).

Q: For C[C@@H]1CCC[C@H](C)N1NC(=O)c1ccc(Cl)c(S(N)(=O)=O)c1, which “activity, negative = inhibition” value is on record?
A: The value was -0.772% (inactive).

Q: Which “activity, negative = inhibition” value does the source give for O=C(Cc1cccs1)NC1C(=O)N2C(C(=O)[O-])=C(C[n+]3ccccc3)CSC12 (stereo not given) here?
A: The value was 0.371% [at 28.7 µM] (inactive).

Tested on: CP266
Experiment: as above
Settings: P. falciparum in erythrocytes, SYBR Green DNA, 72 h; series mostly up to 28.7 µM; activity, negative = inhibition: at the top concentration
Summary of the method: as §1

Q: For C[N+](C)(C)CC(O)CC(=O)O (stereo not given), which “activity, negative = inhibition” value is on record?
A: The value was 11.9% (inactive).

Q: How did the “activity, negative = inhibition” value turn out when CN(C)CC/C=C1\c2ccccc2CSc2ccccc21 was run?
A: The value was -3.21% [at 12.8 µM] (inactive).

Q: For C[C@@H]1CCC[C@H](C)N1NC(=O)c1ccc(Cl)c(S(N)(=O)=O)c1, which “activity, negative = inhibition” value is on record?
A: Its value is 8.84% [at 12.8 µM] (inactive).

Q: For O=C(Cc1cccs1)NC1C(=O)N2C(C(=O)[O-])=C(C[n+]3ccccc3)CSC12 (stereo not given), which “activity, negative = inhibition” value is on record?
A: The value was -0.0454% (inactive).

Tested on: CP268
Experiment: as above
Settings: P. falciparum in erythrocytes, SYBR Green DNA, 72 h; series mostly up to 12.8 µM; activity, negative = inhibition: at the top concentration
Summary of the method: as §1

Q: For C[N+](C)(C)CC(O)CC(=O)O (stereo not given), which “activity, negative = inhibition” value is on record?
A: Its value is 5% [at 28.7 µM] (inactive).

Q: CC(C)N1CCN(c2ccc(OC[C@@H]3CO[C@@](Cn4cncn4)(c4ccc(Cl)cc4Cl)O3)cc2)CC1 was tested. Which “activity, negative = inhibition” value did it give?
A: The value was -6.08% (inactive).

Q: Which “activity, negative = inhibition” value does the source give for C[C@@H]1CCC[C@H](C)N1NC(=O)c1ccc(Cl)c(S(N)(=O)=O)c1 here?
A: The value was 2.95% (inactive).

Q: O=C(Cc1cccs1)NC1C(=O)N2C(C(=O)[O-])=C(C[n+]3ccccc3)CSC12 (stereo not given) was tested. Which “activity, negative = inhibition” value did it give?
A: The value was -0.534% [at 28.7 µM] (inactive).

Tested on: CP269
Experiment: as above
Settings: P. falciparum in erythrocytes, SYBR Green DNA, 72 h; series mostly up to 12.8 µM; activity, negative = inhibition: at the top concentration
Summary of the method: as §1

Q: With C[N+](C)(C)CC(O)CC(=O)O (stereo not given) as the molecule, how does the “activity, negative = inhibition” value read?
A: Its value is 3.82% [at 28.7 µM] (inactive).

Q: CC(C)N1CCN(c2ccc(OC[C@@H]3CO[C@@](Cn4cncn4)(c4ccc(Cl)cc4Cl)O3)cc2)CC1 was tested. Which “activity, negative = inhibition” value did it give?
A: Its value is -5.5% (inactive).

Q: With C[C@@H]1CCC[C@H](C)N1NC(=O)c1ccc(Cl)c(S(N)(=O)=O)c1 as the molecule, how does the “activity, negative = inhibition” value read?
A: The value was -5.48% (inactive).

Q: How did the “activity, negative = inhibition” value turn out when O=C(Cc1cccs1)NC1C(=O)N2C(C(=O)[O-])=C(C[n+]3ccccc3)CSC12 (stereo not given) was run?
A: Its value is -3.74% [at 28.7 µM] (inactive).

Tested on: CP286
Experiment: as above
Settings: P. falciparum in erythrocytes, SYBR Green DNA, 72 h; series mostly up to 12.8 µM; activity, negative = inhibition: at the top concentration
Summary of the method: as §1

Q: With C[N+](C)(C)CC(O)CC(=O)O (stereo not given) as the molecule, how does the “activity, negative = inhibition” value read?
A: Its value is 0.207% [at 28.7 µM] (inactive).

Q: CN(C)CC/C=C1\c2ccccc2CSc2ccccc21 was tested. Which “activity, negative = inhibition” value did it give?
A: The value was -29.4% (inactive).

Q: CC(C)N1CCN(c2ccc(OC[C@@H]3CO[C@@](Cn4cncn4)(c4ccc(Cl)cc4Cl)O3)cc2)CC1 was tested. Which “activity, negative = inhibition” value did it give?
A: Its value is -6.83% (inactive).

Q: Which “activity, negative = inhibition” value does the source give for C[C@@H]1CCC[C@H](C)N1NC(=O)c1ccc(Cl)c(S(N)(=O)=O)c1 here?
A: Its value is 0.118% (inactive).

Q: With O=C(Cc1cccs1)NC1C(=O)N2C(C(=O)[O-])=C(C[n+]3ccccc3)CSC12 (stereo not given) as the molecule, how does the “activity, negative = inhibition” value read?
A: The value was -0.706% [at 28.7 µM] (inactive).

Tested on: CP291
Experiment: as above
Settings: P. falciparum in erythrocytes, SYBR Green DNA, 72 h; series mostly up to 12.8 µM; activity, negative = inhibition: at the top concentration
Summary of the method: as §1

Q: C[N+](C)(C)CC(O)CC(=O)O (stereo not given) was tested. Which “activity, negative = inhibition” value did it give?
A: Its value is -7.57% [at 28.7 µM] (inactive).

Q: With CC(C)N1CCN(c2ccc(OC[C@@H]3CO[C@@](Cn4cncn4)(c4ccc(Cl)cc4Cl)O3)cc2)CC1 as the molecule, how does the “activity, negative = inhibition” value read?
A: Its value is -8.3% (inactive).

Q: With C[C@@H]1CCC[C@H](C)N1NC(=O)c1ccc(Cl)c(S(N)(=O)=O)c1 as the molecule, how does the “activity, negative = inhibition” value read?
A: The value was -1.16% (inactive).

Q: With O=C(Cc1cccs1)NC1C(=O)N2C(C(=O)[O-])=C(C[n+]3ccccc3)CSC12 (stereo not given) as the molecule, how does the “activity, negative = inhibition” value read?
A: The value was -2.59% [at 28.7 µM] (inactive).
